Experimental data from the supplement of paper PMC6089552.
Where “and” joins values, the source holds several entries; their conditions need not be identical. Equal entries are not always repeated. Out of some 3,200 compounds screened, about 300 (9.4%) showed activity. The list comes from a sample in which actives are over-represented; it also holds similar structures and randomly drawn compounds.

System: A673/TR/shEF
Assay: cell viability (LOESS-normalised, relative to median of negative controls) (log2 ratio); higher = more viable cells (less compound effect), active = hit call of the paper (over 3 MAD below the median)
Settings: treatment time: 72 h
Summary of the method: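 Viability of A673/TR/shEF Ewing sarcoma cells was determined by CellTiter-Glo luminescence. The cells, at 1,500 per well in 384-well plates, were grown with or without doxycycline from 24 h before compound addition to switch on EWS-FLI1 shRNA knockdown, then exposed for three days to library compounds at two or more concentrations or to DMSO controls. Signals were LOESS-corrected plate by plate, normalised to the negative-control median and log2-transformed.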

[1] = 0.25 µM, library screen: screen2, EWS-FLI1 expression: high (no doxycycline)
[2] = 0.25 µM, library screen: screen2, EWS-FLI1 expression: low (doxycycline-induced shRNA knockdown)
[3] = 2.5 µM, library screen: screen2, EWS-FLI1 expression: high (no doxycycline)
[4] = 2.5 µM, library screen: screen2, EWS-FLI1 expression: low (doxycycline-induced shRNA knockdown)
[5] = 0.25 µM, library screen: screen1, EWS-FLI1 expression: high (no doxycycline)
[6] = 0.25 µM, library screen: screen1, EWS-FLI1 expression: low (doxycycline-induced shRNA knockdown)
[7] = 2.5 µM, library screen: screen1, EWS-FLI1 expression: high (no doxycycline)
[8] = 2.5 µM, library screen: screen1, EWS-FLI1 expression: low (doxycycline-induced shRNA knockdown)
[9] = 0.025 µM, library screen: screen2, EWS-FLI1 expression: high (no doxycycline)
[10] = 0.025 µM, library screen: screen2, EWS-FLI1 expression: low (doxycycline-induced shRNA knockdown)
[11] = 0.103 µM, library screen: screen3, EWS-FLI1 expression: high (no doxycycline)
[12] = 0.103 µM, library screen: screen3, EWS-FLI1 expression: low (doxycycline-induced shRNA knockdown)
[13] = 0.308 µM, library screen: screen3, EWS-FLI1 expression: high (no doxycycline)
[14] = 0.308 µM, library screen: screen3, EWS-FLI1 expression: low (doxycycline-induced shRNA knockdown)
[15] = 0.926 µM, library screen: screen3, EWS-FLI1 expression: high (no doxycycline)
[16] = 0.926 µM, library screen: screen3, EWS-FLI1 expression: low (doxycycline-induced shRNA knockdown)
[17] = 2.8 µM, library screen: screen3, EWS-FLI1 expression: high (no doxycycline)
[18] = 2.8 µM, library screen: screen3, EWS-FLI1 expression: low (doxycycline-induced shRNA knockdown)
[19] = 8.3 µM, library screen: screen3, EWS-FLI1 expression: high (no doxycycline)
[20] = 8.3 µM, library screen: screen3, EWS-FLI1 expression: low (doxycycline-induced shRNA knockdown)
[21] = 25 µM, library screen: screen2, EWS-FLI1 expression: high (no doxycycline)
[22] = 25 µM, library screen: screen2, EWS-FLI1 expression: low (doxycycline-induced shRNA knockdown)
[23] = 25 µM, library screen: screen3, EWS-FLI1 expression: high (no doxycycline)
[24] = 25 µM, library screen: screen3, EWS-FLI1 expression: low (doxycycline-induced shRNA knockdown)

Measured: cell viability (log2)

COc1cc2nc(N3CCN(C(=O)C4=C[C@H]5C=C[C@@H]4CC5)CC3)nc(N)c2cc1OC
inactive: [1] 0.165 | [2] 0.0668 | [3] 0.132 | [4] 0.0728

NCCCCC(N)C(=O)NC(Cc1c[nH]c2ccccc12)C(=O)NC(CCCCN)C(=O)O (stereo unspecified)
inactive: [5] 0.0147 | [6] 0.0512 | [7] 0.141 | [8] 0.0544

COC(=O)c1c(OC)cc2c(c1C)Oc1c(Cl)c(OC(C)=O)c(Cl)c(C)c1C(=O)O2
inactive: [5] 0.0846 | [6] 0.126 | [7] 0.0897 | [8] 0.152

COC(=O)C1=C(C)N=c2sc(=Cc3cccnc3)c(=O)n2C1c1ccccc1 (stereo unspecified)
inactive: [5] 0.123 | [6] 0.0677 | [7] 0.0796 | [8] 0.107

Cn1c(=O)[nH]c2nc[nH]c2c1=O
inactive: [5] 0.0262 | [6] 0.135 | [7] 0.103 | [8] 0.0812

Cn1c(=O)c2[nH]cnc2n(C)c1=O
inactive: [11] 0.139 | [12] 0.0982 | [5] 0.0899 | [6] 0.0721 | [1] 0.105 and -0.0181 | [2] 0.0369 and 0.0406 | [13] 0.11 | [14] 0.14 | [15] 0.146 | [16] 0.0819 | [7] 0.127 | [8] 0.0623 | [3] 0.259 and 0.0738 | [4] 0.0969 and 0.00951 | [17] 0.155 | [18] 0.129 | [19] 0.11 | [20] 0.0762 | [23] 0.117 | [24] 0.0984

S=c1nc[nH]c2nc[nH]c12
active: [7] -0.186 | [21] -0.312 | [23] -0.314
inactive: [9] 0.182 | [10] 0.0993 | [11] 0.0192 | [12] 0.0459 | [5] -0.0045 | [6] -0.00406 | [1] 0.161 | [2] 0.00291 | [13] 0.144 | [14] 0.158 | [15] 0.0964 | [16] 0.0595 | [8] 0.0219 | [3] -0.00564 | [4] 0.0787 | [17] 0.036 | [18] 0.0694 | [19] -0.147 | [20] 0.036 | [22] 0.0432 | [24] 0.056

O=c1nc[nH]c2nc[nH]c12
inactive: [5] 0.00725 | [6] -0.0191 | [7] 0.152 | [8] 0.0891

O=C(/C=C/c1ccc(-c2cccc(Cl)c2)o1)c1ccco1
inactive: [5] 0.127 | [6] 0.15 | [7] 0.147 | [8] 0.194

Nc1nc(=S)c2[nH]cnc2[nH]1
active: [7] -0.318 | [3] -0.33 | [19] -0.323 | [21] -0.96 | [22] -0.163 | [23] -0.834
inactive: [9] 0.0835 | [10] 0.0155 | [11] 0.132 | [12] 0.0451 | [5] 0.0575 | [6] 0.137 | [1] 0.0679 | [2] 0.0691 | [13] 0.156 | [14] 0.137 | [15] 0.118 | [16] 0.102 | [8] 0.0456 | [4] -0.0263 | [17] 0.0258 | [18] 0.111 | [20] 0.0181 | [24] 0.027
